Assay results as given in the supplement of paper PMC12067093, “Discovery and optimisation of a covalent ligand for TRIM25 and its application to targeted protein ubiquitination” (Chemical Science, 2025).
About 21,000 targets were measured; listed, in parts, are those with the largest changes and a random draw of the rest.

Compound: Cc1cc(ccc1-c1ccccc1)C(=O)N1CCCN(CC1)C(=O)CCl [compound 10]
Assay: probe-labelled cysteine peptide fold change vs DMSO (competition) (log2 fold change); higher = less target engagement (more negative = stronger competition)
Settings: THP-1, incubation time: 4 h
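Further: competitive profiling in live THP-1 cells: cysteine peptides tagged with an iodoacetamide desthiobiotin (IA-DTB) probe, intensity after compound treatment relative to DMSO-treated cells.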

Target	probe-labelled cysteine peptide fold change (10 µM)	probe-labelled cysteine peptide fold change (50 µM)
COQ8B_Q96D53_508_AHIACR (UniProt Q96D53)	-0.221	-1.08
DDX5_P17844_191_ELAQQVQQVAAEYCR (UniProt P17844)	0.115	-0.161
DDX24_Q9GZR7_599_SLVFANSISCIK (UniProt Q9GZR7)	0.147	0.498
CTSZ_Q9UBR2_164_DQECDK (UniProt Q9UBR2)	-0.0913	-0.207
DDX27_Q96GQ7_259_DICACAATGTGK (UniProt Q96GQ7)	0.0194	-0.0602
CTSH_P09668_272_TGIYSSTSCHK (UniProt P09668)	0.176	-0.114
CTDP1_Q9Y5B0_277_ILSRDECIDPFSK (UniProt Q9Y5B0)	-0.0626	-0.31
DKC1_O60832_74_TTHYTPLACGSNPLKR (UniProt O60832)	-0.0751	-0.244
DCAF12L1_Q5VU92_150_LAQDQQGCGIHAIELNPSK (UniProt Q5VU92)	-0.214	-0.239
CNBP_P62633_150_CGETGHVAINCSK (UniProt P62633)	-0.103	0.0483
DHRS4L2_Q6PKH6_86_KQQNVDQAVATLQGEGLSVTGTVCHVGK (UniProt Q6PKH6)	0.254	-0.306
DDX39A_O00148_62_AIVDCGFEHPSEVQHECIPQAILGMDVLCQAK (UniProt O00148)	0.144	0.0705
DGLUCY_Q7Z3D6-2_165_TTVPCVTHAGFCCPLVVTMRPIPK (UniProt Q7Z3D6)	0.017	-0.4
CTPS2_Q9NRF8_299_ICSIALVGK (UniProt Q9NRF8)	-0.0254	0.193
DENND3_A2RUS2_801_TECDLWHLMVK (UniProt A2RUS2)	-0.103	-0.116
DENND3_A2RUS2_499_LTDTAGCR (UniProt A2RUS2)	-0.198	-0.918
DCLRE1C_Q96SD1_34_AYFLSHCHK (UniProt Q96SD1)	-0.0775	-0.167
DCAF12_Q5T6F0_253_EDTNPDNCK (UniProt Q5T6F0)	-0.303	-0.538
CUL3_Q13618_462+464_LKTECGCQFTSK (UniProt Q13618)	-0.0794	-1.31
DENND6A_Q8IWF6_130_VSLHCLLDQFDK (UniProt Q8IWF6)	0.295	1.1
DIAPH3_Q9NSV4_663_IRPHEMTENCFWIK (UniProt Q9NSV4)	-0.0626	-0.468

Target	probe-labelled cysteine peptide fold change (10 µM)	probe-labelled cysteine peptide fold change (50 µM)
DHX9_Q08211_608+612_KDKDDDGGEDDDANCNLICGDEYGPETR (UniProt Q08211)	-0.761	-0.243
DDX5_P17844_200_STCIYGGAPK (UniProt P17844)	-0.0442	-0.0153
DDX55_Q8NHQ9_161_AEGLDLASCVR (UniProt Q8NHQ9)	0.187	0.31
DCP2_Q8IU60_391_KLQDNFETDAVYDLPSSSEDQLLEHAEGQPVACNGHCK (UniProt Q8IU60)	-0.353	-1.7
DNAJA3_Q96EY1_236_EFTVNIMDTCER (UniProt Q96EY1)	-0.1	-0.195
DNMT1_P26358_1476+1478_GVCSCVEAGK (UniProt P26358)	-1.56	< -5
DNMT1_P26358_353+356_CIQCGQYLDDPDLK (UniProt P26358)	0.138	-0.0723
DDX24_Q9GZR7_570_IHCETDEK (UniProt Q9GZR7)	-0.15	0.261
CTNNB1_P35222_520_NLALCPANHAPLR (UniProt P35222)	-0.273	1.23
DLEC1_Q9Y238_256_LEDSCR (UniProt Q9Y238)	0.773	1.66
DNAJC7_Q99615_175_ALEFAPACHR (UniProt Q99615)	-0.118	-0.577
DECR1_Q16698_86_GMTTLLSSLGAQCVIASR (UniProt Q16698)	0.251	0.213
DIAPH2_O60879_775_NEYDDLCEPEQFGVVMSSVK (UniProt O60879)	-0.117	0.261
COLGALT1_Q8NBJ5_369_ALQAQEIECR (UniProt Q8NBJ5)	0.0256	0.125
COL15A1_P39059_965_GAIFPIPVRPHCK (UniProt P39059)	-0.0948	0.0369
DDX46_Q7L014_646_ASYPCMSLHGGIDQYDR (UniProt Q7L014)	-0.0173	0.231
CRELD2_Q6UXH1_120_SEYPDLFEWFCVK (UniProt Q6UXH1)	0.199	-0.0635
CPVL_Q9H3G5_320_CTEPEDQLYYVK (UniProt Q9H3G5)	-0.128	-0.131
DNM1L_O00429_446_IIQHCSNYSTQELLR (UniProt O00429)	-0.165	-0.0631
CRELD2_Q6UXH1_166_QGDGSCR (UniProt Q6UXH1)	-0.195	-0.265
CTNNA1_P35221_461_MSASQLEALCPQVINAALALAAK (UniProt P35221)	0.108	0.332

Target	probe-labelled cysteine peptide fold change (10 µM)	probe-labelled cysteine peptide fold change (50 µM)
DEF6_Q9H4E7_266_GIIPLDAHCCVEVLPDRDGKR (UniProt Q9H4E7)	0.106	-0.227
CPPED1_Q9BRF8_88_FFVLCGDLIHAMPGKPWR (UniProt Q9BRF8)	-0.0653	-0.191
CPSF1_Q10570_1102_IELQEWEHVTCMK (UniProt Q10570)	0.0314	-0.201
COPE_O14579_212_CSPTLLLLNGQAACHMAQGR (UniProt O14579)	0.0619	0.054
DDHD2_O94830_470_ESEFCSSSNTR (UniProt O94830)	-0.28	-0.538
CTSG_P08311_207_AAFKGDSGGPLLCNNVAHGIVSYGK (UniProt P08311)	-0.329	-0.817
DHX30_Q7L2E3_346_RPCTIQVPEPILR (UniProt Q7L2E3)	-0.647	-1.7
COPB1_P53618_248_CIYNLLQSSSPAVKYEAAGTLVTLSSAPTAIK (UniProt P53618)	0.0928	0.0416
DBR1_Q9UK59_347_VPCNFSVTAACYDPSKPQTQMQLIHR (UniProt Q9UK59)	-0.109	-0.299
DDX27_Q96GQ7_248_ACIPVGLLGK (UniProt Q96GQ7)	0.238	-0.122
DMXL2_Q8TDJ6_1897_VGCPVLALEVLSK (UniProt Q8TDJ6)	0.0214	-0.0631
COPE_O14579_225_CSPTLLLLNGQAACHMAQGR (UniProt O14579)	0.0563	0.158
DIAPH1_O60610_1227_KAGCAVTSLLASELTK (UniProt O60610)	-0.218	-1.27
CSE1L_P55060_61_VCASVTFK (UniProt P55060)	-0.071	0.0214
CTSZ_Q9UBR2_179_ECHAIR (UniProt Q9UBR2)	0.892	2.23
COG1_Q8WTW3_318_LCSWFK (UniProt Q8WTW3)	-1.03	-2.3
CORO1B_Q9BR76_25_NDQCYEDIR (UniProt Q9BR76)	-0.0464	-0.0083
DENND4B_O75064_652_HAALEFFDSCVEK (UniProt O75064)	0.0262	0.235
DIS3L2_Q8IYB7_196_LSVCVSEK (UniProt Q8IYB7)	-0.124	0.0776
CRIP1_P50238_56_TLTSGGHAEHEGKPYCNHPCYAAMFGPK (UniProt P50238)	-0.447	-1.41
DDX18_Q9NVP1_407_ANATVDGLEQGYVVCPSEK (UniProt Q9NVP1)	-0.401	0.698

Target	probe-labelled cysteine peptide fold change (10 µM)	probe-labelled cysteine peptide fold change (50 µM)
DESI1_Q6ICB0_108_GEAYNLFEHNCNTFSNEVAQFLTGR (UniProt Q6ICB0)	-0.076	-1.61
DDX17_Q92841_166+199_GGDVCPKPVFAFHHANFPQYVMDVLMDQHFTEPTPIQCQGFPLALSGR (UniProt Q92841)	-0.28	-1.05
DLGAP5_Q15398_129_YRPDMPCFLLSNQNAVK (UniProt Q15398)	-0.0877	-1.31
COPA_P53621_1169_NPTDAYQLNYDMHNPFDICAASYR (UniProt P53621)	0.178	0.397
CUL7_Q14999_952_CQQGGIDTR (UniProt Q14999)	-0.417	-0.0198
CORO1A_P31146_332_GLEVNKCEIAR (UniProt P31146)	-0.447	-1.1
CTNNB1_P35222_466_AGDREDITEPAICALR (UniProt P35222)	0.16	1.07
DNMT1_P26358_1339_ACQLSVVVDDKK (UniProt P26358)	-0.133	-1.16
CMTR1_Q8N1G2_794_DSTFDLPADSIAPFHICYYGR (UniProt Q8N1G2)	0.205	0.653
DGLUCY_Q7Z3D6_316_GIGHLLCK (UniProt Q7Z3D6)	-0.0414	0.0827
DHX57_Q6P158_644_LLYCTTGVLLR<|>DHX29_Q7Z478_678_LLYCTTGVLLR (UniProt Q7Z478+Q6P158)	-0.0914	0.172
DDX52_Q9Y2R4_342_TGFRDQLASIFLACTSHK (UniProt Q9Y2R4)	0.00973	0.189
DDX10_Q13206_196_INNINILVCTPGR (UniProt Q13206)	0.0926	0.195
CSE1L_P55060_344_NLFEDQNTLTSICEK (UniProt P55060)	-0.186	-0.107
COG1_Q8WTW3_625_LCQSLGELCPHLK (UniProt Q8WTW3)	-0.144	-0.347
CROT_Q9UKG9_166_MLFSTCK (UniProt Q9UKG9)	-0.0518	-0.0687
CRYZL1_O95825_302_YLCILK (UniProt O95825)	-0.195	-0.442
DCTD_P32321_60_IVGIGYNGMPNGCSDDVLPWR (UniProt P32321)	0.155	-0.179
DDX20_Q9UHI6_98_CGLDLIVQAK (UniProt Q9UHI6)	-0.0986	-0.579
DIP2A_Q14689_6_GCPLEAAPLPAEVR (UniProt Q14689)	-0.41	-2.19
CSDE1_O75534_657_FQLCVLGQNAQTMAYNITPLR (UniProt O75534)	0.223	0.2
